Source: PubChem BioAssay (National Center for Advancing Translational Sciences (NCATS))
Compounds with a hit are over-represented: about 7.8% of the library has one in this group of screens.
VACV mCherry inh: qHTS for Stage-Specific Inhibitors of Vaccinia Orthopoxvirus: mCherry Reporter Primary qHTS; hit rate 0.63% among 310,000; Potency, µM (top dose mostly 36.5 µM), inactives show at the highest dose activity change, negative = inhibition, hits mostly inhibitors; Vaccinia virus mCherry reporter infection, fluorescence; calls by dose curve; tested in A549 cells; also: potency is read from the fitted curve at half-maximal effect; nearly all actives have a fitted effect of over 35% in size
Vaccinia Venus: qHTS for Stage-Specific Inhibitors of Vaccinia Orthopoxvirus: Venus Reporter Primary qHTS; Vaccinia virus Venus reporter expression, fluorescence; Potency, µM (top dose mostly 36.5 µM), inactives show at the highest dose activity change, negative = inhibition, actives largely listed as inhibitors; hit rate 0.46% among 330,000; calls by dose curve; tested in A549 cells; also: potency is read from the fitted curve at half-maximal effect; nearly all actives have a fitted effect of over 30% in size
HCV inh: qHTS Assay for Inhibitors of Hepatitis C Virus (HCV) | Huh7.5.1 HCVcc-Cre infection, luciferase reporter, 44 h | Potency, µM (top dose mostly 41.8 µM), for inactives: at the top dose activity change, negative = inhibition, most hits filed as inhibitors | hit rate 3.4% among 340,000 | AID 651820, 2012; active = well fitted inhibition curve with a large enough effect; inconclusive = small, poorly fitted or top-dose-only effect, or another doubt; inactive = no such curve, though single readings can be large or run the other way; also: potency is read from the fitted curve at half-maximal effect
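Compounds are dispensed onto cells plated 4 h earlier at 1,000 per well, with HCVcc-Cre virus (about 0.5 moi) added next. Following 44 h of culture, luminescent signal is measured for 15 sec after 15 min with substrate at room temperature.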
HCMV inh: qHTS Assay for inhibitors of the human cytomegalovirus (HCMV) | HFF cells, HCMV-luciferase reporter, 72 h; stronger effect = lower value | activity change, negative = inhibition, % at 57.5 µM | AID 1259415, 2018 | hit rate 4.5% among 410,000; in the data active = activity change below about -60%; inconclusive = no clear call, values can overlap the other calls; inactive = above about -39%
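Screen run at 2 compound doses on HFFs infected with reporter HCMV, MOI 1 PFU/cell. Luciferase activity from cell lysates at 72 h post infection gave inhibition relative to buffer-only and Salinomycin wells.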
Marburg entry inh: qHTS for inhibitors of binding or entry into cells for Marburg Virus; Marburg virus pseudotyped entry inhibition, cell reporter; Potency, µM (doses to about 37.8 µM), inactives show at the top dose activity change, negative = inhibition, hits mostly inhibitors; hit rate 1.8% among 300,000; AID 540276, 2011; calls by dose curve; tested in HEK293 cells; also: potency is read from the fitted curve at half-maximal effect
Lassa entry inh: qHTS for Inhibitors of binding or entry into cells for Lassa Virus; Lassa virus pseudotype entry inhibition, cell reporter; hit rate 1.2% among 300,000; Potency, µM (highest dose often 37.9 µM), for the others: top-dose activity change, negative = inhibition, actives largely listed as inhibitors; calls by dose curve; tested in HEK293 cells; also: potency is read from the fitted curve at half-maximal effect; nearly all actives have a fitted effect of over 50% in size
* hit, by the source's call; i = inactive; ? = inconclusive; nt = no result given; + = active, no number; ! = not active in a repeat; [ ] = remark or other dose. % is scaled to controls: 0 for no effect and ±100 for the full control effect.

SMILES	VACV mCherry inh	Vaccinia Venus	HCV inh	HCMV inh	Marburg entry inh	Lassa entry inh
Cc1cc(C)c(C#N)c(SCC(=O)C(C)(C)C)n1	-15%	-14%	13%	-39	12%	40%
CCCSc1ncc(Cl)c(C(=O)N(Cc2ccccc2)c2ccc(OC)cc2)n1	?	?	nt	-75*	?	-14%[46.1 µM]
COC(=O)c1cc2oc3ccccc3c2n1CC(=O)Nc1ccc(OC)c(OC)c1OC	-17%	-7%	nt	-28	?	nt
Cc1cccc(C(=O)NC2CC3CCCC(C2)N3S(=O)(=O)c2ccccc2)c1 (stereo not given)	?	-24%	?	-31	?	13µM*
NC(=O)c1cc(N)ccc1N1CCCCC1	-2%	-4%	11%	-61*	13%[46.1 µM]	-5%
Cc1ccc(Cn2ncc3c(NN)ncnc32)cc1	-9%	-3%	?	-86*	-5%	?
COc1ccc([C@H]2C[C@H](O)[C@@H](n3cc(-c4ccc(F)cc4)nn3)CN2Cc2cccs2)cc1	10µM*	10µM*	nt	-67*	nt	?
C/C(=N\Nc1cc(-c2ccccc2)nc(-c2ccccc2)n1)c1ccc(O)c(C)c1	0%	?	3.5µM*	-64*	?	11%
C=CCc1ccccc1OCCSc1nc(-c2cccs2)nc2cc(=O)[nH]n12	-5%	-8%	nt	-4	nt	10%[46.1 µM]
CCn1c2ccccc2c2cc(NC(=O)CSc3nnc(-c4ccccc4)o3)ccc21	?	-10%	7.1µM*	-28	-19%	?
CCOCc1cc(CN2CCN(c3cccc(Cl)c3)CC2)c(O)c2ncccc12	?	-21%[7.34 µM]	nt	-100*	?	?
COc1ccc(CC2S/C(=N/N=C/c3ccccc3O)NC2=O)cc1 (stereo not given)	?	0%	?	?	nt	nt
COc1ccccc1N1CCN(C(=O)c2cc(S(=O)(=O)N3CCC(C)CC3)cn2C)CC1	?	-21%	nt	-5	nt	12%[46.1 µM]
CC(=O)Nc1ccc(S(=O)(=O)N2CCN(CCc3ccccc3)CC2)cc1	nt	nt	?	-4	nt	nt
COc1ccccc1CC(=O)Nc1ccc2nc(Nc3cccc(Cl)c3)cc(C)c2c1	-23%	-28%	nt	?	nt	3.2µM*
COc1ccc(CCNC(=S)c2ccccc2)cc1OC	nt	nt	8.9µM*	?	1%	nt
COc1cc(=O)n2c(c1C(=O)NCc1ccco1)CCN(Cc1ccc3nsnc3c1)CC2	-2%	0%	nt	nt	nt	nt
CCc1cccc(C)c1NC(=O)C(CC)Sc1nncn2c1cc1occc12 (stereo not given)	0%	-5%	nt	?	nt	-5%[46.1 µM]
Cc1cc2c(cc1C)CSC(c1c(O)ccc3ccccc13)SC2	-21%	?	?	-74*	?	?
COc1ccc(Oc2c(C(F)(F)F)oc3c(CN4CCCC(C)C4)c(O)ccc3c2=O)cc1 (stereo not given)	0%	-10%	nt	-61*	-4%[46.1 µM]	14%[46.1 µM]
CCC1CN(CCNC(=O)C2CCCCN2C)Cc2cc(OC)ccc2O1 (stereo not given)	-13%	6%	nt	nt	nt	nt
CCCN1CNc2c(c(=O)[nH]c(=S)n2CCc2cccs2)C1	i	-16%	nt	nt	nt	nt
CC1CCCC(C)N1CC(O)COC1CCC(C(C)(C)C)CC1 (stereo not given)	nt	nt	13µM*	0	nt	nt
CCc1ccc(-c2cn(-c3nc(C)cc(C)n3)c(=N)o2)cc1	nt	nt	22µM*	-101*	?	16µM*
CCCCCc1c(-c2cccc(Cl)c2)ncn1CCc1ccccc1OC	1%	0%	nt	-6	nt	nt
CCN1CCN(Cc2c(O)ccc3oc(C)c(C(=O)Nc4cccc(Cl)c4C)c23)CC1	-26%	-14%	nt	-5	?	-4%[46.1 µM]
